Source: PubChem
Sampled rows, rich in hits. Any-hit rate of the full collection: about 2.5%.
ASK1 primary – ASK1 kinase inhibitors, primary screen, biochemical, AlphaScreen. AlphaScreen MKK6 phosphorylation by ASK1, luminescence. inhibition, % at 7.44 µM. 0.99% of 22,000 active. AID 1159602, 2016; in the data active = inhibition above about 35%;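 also: 0% = median of compound wells and 100% = no enzyme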
ULK1 inh – ULK1 kinase inhibitors, primary screen, biochemical, AlphaScreen | Serine/threonine-protein kinase ULK1 (Homo sapiens), O75385 | AlphaScreen Atg13 phosphorylation by ULK1, luminescence | inhibition, % at 5.96 µM | 1.9% of 30,000 active | AID 1259251, 2017; in the data active = inhibition above about 43%;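 also: 0% = median of compound wells and 100% = no enzyme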
Numbers without * were called inactive; . = no result given.

SMILES | ASK1 primary | ULK1 inh
N#C/C(=C\c1c(F)cccc1Cl)C(=O)NCc1cccnc1 | . | -19.3
c1ccc(-n2cnc3c(NCCN4CCOCC4)nc(N4CCN(Cc5ccc6c(c5)OCO6)CC4)nc32)cc1 | 3.8 | -7.1
c1cc(Nc2nccc(Nc3ccc(N4CCOCC4)cc3)n2)ncn1 | 13.4 | 78.5*
Cc1ncn(-c2ccc(Nc3nccc(/C=C/c4ccccc4)n3)cc2)n1 | 1.4 | -5.5
CC(C)C[C@H](O)C(=O)N1CCC(C(=O)Nc2ccc3[nH]ncc3c2)CC1 | -9.9 | 2.3
CN(C)CCOc1cc(-c2cn[nH]c2)ccc1NC(=O)[C@H]1Cc2cc(F)ccc2CN1 | -1.3 | -8.8
Cc1cc(NCc2nc3ccccc3[nH]2)nc(-c2c(C)nn(C)c2C)n1 | -2.2 | 11.2
NC(=O)c1ccc(-c2cccc(C(=O)NC3CCN(Cc4ccccc4)CC3)n2)cc1 | -10.6 | -3.7
COc1ccc(CCNc2nc(N3CCC(N4CCOCC4)CC3)nc3nc[nH]c23)cc1 | 5.5 | 0.7
c1cn(Cc2ccc(Nc3nccc(-c4cncc(N5CCOCC5)c4)n3)cc2)cn1 | -3.7 | 60.4*
O=C(NCCN1CCOCC1)c1ccnc(NCc2ccc3c(c2)OCO3)c1 | -7.0 | 0.3
O=C(Nc1ccc(N2CCOCC2)cc1)c1ccnc(NCc2ccc3c(c2)OCO3)c1 | -18.9 | 44.6*
Cc1cccc(CNC(=O)Nc2ccc(-c3cn[nH]c3)cc2)c1 | 2.1 | 8.2
CC(C)n1cnc2c(NCc3nc4ccccc4[nH]3)nc(N3CCC(N4CCOCC4)CC3)nc21 | -9.7 | 5.3
Cc1c[nH]c(=O)c2cccc(S(=O)(=O)N3CCCNC[C@@H]3C)c12 | 0.1 | 47.2*
CC(C)n1cnc2c(Nc3ccccc3)nc(Nc3cnccn3)nc21 | 3.1 | 23.4
CNC(=O)c1ccccc1Nc1cc(NC(=O)Cc2ccc3c(c2)OCO3)ncc1C(F)(F)F | 12.3 | 55.4*
CC(C)C[C@H](O)C(=O)N1CCC(Nc2ccc3[nH]ncc3c2)CC1 | -38.4 | 53.0*
NC(=O)c1ccccc1Nc1cc(NC(=O)Cc2ccc(F)cc2)ncc1C(F)(F)F | 10.2 | 30.7
O=C(c1cc(O)c(O)c(O)c1)c1ccc(O)c(O)c1O | . | 83.3*
Cn1cnnc1-c1ccc(Nc2nccc(-c3cc(C#N)cc(N4CCOCC4)c3)n2)cc1 | 11.9 | -13.7
C[C@@H](O)C(=O)N[C@@H]1CCN(C(=O)c2cnccc2Nc2ccc(Cl)c(F)c2)C1 | 11.2 | -0.4
O=C(NCc1cccc(C(F)(F)F)c1)c1cccc(Nc2ccc(N3CCOCC3)cc2)n1 | 32.9 | -21.2
Cc1ccc(-c2ncn(-c3ccc(Nc4ncc5ccc(-c6cnn(C)c6)nc5n4)cc3)n2)cn1 | 10.6 | 5.8
c1nc2nc(Nc3ccc(N4CCOCC4)cc3)nc(NCCN3CCOCC3)c2[nH]1 | -0.4 | 17.5
SMILES | ASK1 primary | ULK1 inh
Nc1nc(NCCO)cc(NCc2ccc3c(c2)OCO3)n1 | -20.4 | -19.0
CN(C)C(=O)c1cc(Nc2ccc3[nH]ncc3c2)ccn1 | 5.8 | -3.0
CN1CCN(C(=O)c2ccc(-c3nc(N)c4ncn(C5CCCCC5)c4n3)cc2)CC1 | -20.6 | 3.8
CNC(=O)c1cc(F)ccc1Nc1cc(Nc2cccc(OC)c2)ncc1C(F)(F)F | 0.4 | 83.8*
O=C(Nc1ccc(F)c(F)c1N1CCC2(CC1)OCCO2)c1ccc(Br)o1 | -18.2 | 52.9*
CN(C)c1ccc(C(=C2C=CC(=[N+](C)C)C=C2)c2ccc(N(C)C)cc2)cc1 | . | 79.8*
NS(=O)(=O)c1ccc(Nc2nccc(-c3ccc(NS(=O)(=O)Cc4ccccc4)cc3)n2)cc1 | -14.1 | 33.4
CNC(=O)c1ccccc1Nc1cc(NCc2ccccc2)ncc1C(F)(F)F | 6.1 | 54.6*
Cc1nc(NCCCn2ccnc2)cc(-c2ccccc2F)n1 | . | 0.8
Cc1ncn(-c2ccc(Nc3ncc4ccnc(-c5cnn(C)c5)c4n3)cc2)n1 | -0.4 | 9.8
CCNc1nc(Nc2ccc(N3CCOCC3)cc2)c2ncn(C(C)C)c2n1 | 8.4 | 34.0
c1ccc(Nc2cc(-c3csc4ccccc34)ncn2)cc1 | -9.8 | -11.1
NC(C(=O)N1CCC(C(=O)Nc2ccc3[nH]ncc3c2)CC1)c1ccc(-c2ccccc2)cc1 (stereo not drawn) | 13.3 | 9.9
CNC(=O)c1ccccc1Nc1cc(NC(=O)Cc2ccc(OC)cc2)ncc1C(F)(F)F | 0.8 | 70.2*
O=C(Nc1ccc2[nH]ncc2c1)[C@@H]1CCCN1 | 3.4 | 38.2
COc1ccc(CCNC(=O)c2csc(N3CCOCC3)n2)cc1 | 5.5 | -5.9
CNC(=O)c1ccccc1Nc1cc(NC(=O)CCc2ccccc2)ncc1C(F)(F)F | 15.5 | 34.9
CC(=O)Nc1ccc(NC(=O)c2cccc(N3CCOCC3)c2)cc1 | -23.6 | 6.3
CCN(CC)C(=O)C1CCCN(c2nc(Nc3ccccc3)c3[nH]cnc3n2)C1 (stereo not drawn) | 6.6 | -4.4
c1cncc(CNc2nc(-c3ccc(N4CCOCC4)nc3)nc3nc[nH]c23)c1 | -1.5 | 58.5*
COc1cc(Nc2ncc(C)c(NCCOc3ccccc3)n2)cc(OC)c1OC | 5.0 | 63.5*
COc1ccc(-c2cnc(NCCc3c[nH]c4ccccc34)nc2)cc1 | . | 6.0
COc1ccc(Br)cc1/C=C(\C#N)C(=O)Nc1cc([N+](=O)[O-])ccc1F | . | 10.0
Cc1[nH]nc2ccc(Nc3nccc(-c4cncc(N5CCOCC5)c4)n3)cc12 | 7.1 | 48.6*
c1ccc(Nc2nc(NC3CC3)c3[nH]cnc3n2)nc1 | -10.5 | -8.9
SMILES | ASK1 primary | ULK1 inh
CNC(=O)c1ccccc1Nc1cc(Nc2ccc(C(=O)NC[C@H](O)C(=O)N(C)C)cc2OC)ncc1C(F)(F)F | 6.2 | 89.1*
CNS(=O)(=O)c1ccccc1Nc1cc(Nc2ccc(N3CCCC3=O)cc2)ncc1C(F)(F)F | -6.4 | 50.1*
Cc1cc(NCc2ccccc2)nc(Nc2ccc(N3CCOCC3)cc2)n1 | 24.4 | 10.9
Oc1ccc(CCNc2nc(Nc3ccc(-n4ccnc4)cc3)nc3nc[nH]c23)cc1 | -66.0 | 50.2*
CC(C)N(CCNC(=O)c1cnc(Nc2cccc(N(C)C)c2)s1)C(C)C | 4.3 | 0.9
Nn1cnnc1N/N=C/c1ccc(-c2cccc([N+](=O)[O-])c2)o1 | . | 45.1*
Oc1ccc(CCNc2nc(Nc3ccccc3)nc3c2ncn3-c2ccccc2)cc1 | 15.7 | -33.0
O=C1CCCN1CCn1cnc2c(NCCO)nc(NCc3cccnc3)nc21 | 0.5 | 5.2
NCCc1ccc(O)c(O)c1 | . | 73.8*
c1cc(Nc2cc(Nc3ccc(N4CCOCC4)cc3)ncn2)ccn1 | 2.4 | 82.4*
c1nc(NC2CC2)c2[nH]c(Nc3ccc(N4CCOCC4)cc3)nc2n1 | 10.6 | 18.3
Cc1cnc(-c2c(C)nn(C)c2C)nc1Nc1ccc(Oc2ccccc2)cc1 | 3.6 | 4.9
Cc1ncn(-c2ccc(Nc3ncc4cccc(-c5cnn(C)c5)c4n3)cc2)n1 | -7.8 | 24.7
c1ccc(CN2CCC(Nc3nc(-c4ccc(N5CCOCC5)nc4)nc4nc[nH]c34)CC2)cc1 | 20.1 | 2.6
